The supplement of paper PMC6805474

How the values were obtained:
[1] = system: Schistosoma mansoni schistosomula (NMRI); experiment: phenotypic severity score (0-4); higher = more antischistosomal effect, active = 2 or more; conditions: 10 µM
[2] = system: Schistosoma mansoni schistosomula (Liberian); experiment: drug effect (1 - score/DMSO control score) (fraction); higher = more antischistosomal effect, active = 0.5 or more; extreme values may be limits of the assay; conditions: 10 µM
Procedure, shortened: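 Schistosomula of the Liberian strain of Schistosoma mansoni were mechanically transformed from cercariae, pre-incubated for at least 12 h, and placed at 50 per well in flat-bottom 96-well plates with Medium 199 containing 5% FCS. Compounds were tested in duplicate at 10 µM at 37 °C and 5% CO2, alongside wells holding 0.1% DMSO. Parasites were scored visually at 10× after 24, 48 and 72 h on a quarter-point scale running from 3 (normal) to 0 (dead). Drug effect came from the mean test-well score relative to the mean DMSO-well score, with negative values set to zero and plates accepted only when the DMSO wells averaged at least 2.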

[3] = system: Schistosoma mansoni schistosomula (LE); experiment: XTT viability relative to DMSO control; higher = more viable (less active); conditions: 72 h; 10 µM
Experimental: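 XTT/PMS was then added for a further 24 h (72 h total) and A450 was read. % viability = (sample - heat-killed control)/(DMSO control - heat-killed control) x 100, from duplicate wells in two independent experiments.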
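For phenotypic severity score (0-4) in this document: visual microscopic scoring of shape, motility and density changes versus 0.5% DMSO solvent controls, one point per descriptor, degeneracy or death scored 4, mean of duplicate wells.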

| SMILES | phenotypic severity score ([1]; 24 h) | phenotypic severity score ([1]; 48 h) | phenotypic severity score ([1]; 72 h) | drug effect ([2]; 24 h) | drug effect ([2]; 48 h) | drug effect ([2]; 72 h) | XTT viability [3] [%] |
| --- | --- | --- | --- | --- | --- | --- | --- |
| CC(C)n1nc(-c2cc3c(Cl)cccc3[nH]2)c2c(N)ncnc21 | 4 (active) | 4 (active) | 4 (active) | 0.55 (active) | 0.667 (active) | 1 (active) | – |
| CC(C)(C)n1nc(Cc2cccc3ccccc23)c2c(N)ncnc21 | 0 (inactive) | 0 (inactive) | 0 (inactive) | 0.15 (inactive) | 0.222 (inactive) | 0.625 (active) | – |
| Cc1ccccc1C(=O)N1N=C(Nc2ccccc2)SC1(C)C | 1 (inactive) | 2 (active) | 0 (inactive) | 0.0455 (inactive) | 0.1 (inactive) | 0.158 (inactive) | – |
| CCc1ccccc1-n1c(C)cn2c3c(=O)n(C(C(=O)OC)C(C)C)c(=O)n(C)c3nc12 (centres undefined) | 1 (inactive) | 0 (inactive) | 0 (inactive) | 0.15 (inactive) | 0.405 (inactive) | 0.636 (active) | – |
| COc1cc(C2=NCCN2)ccc1-n1cc(-c2cccc(C3=NCCN3)c2)nn1 | 1 (inactive) | 0 (inactive) | 0 (inactive) | 0.243 (inactive) | 0.278 (inactive) | 0.5 (active) | – |
| O=C(Nc1ccc(C(F)(F)F)c(C(F)(F)F)c1)c1cc(Cl)ccc1O | 4 (active) | 4 (active) | 4 (active) | 1 (active) | 1 (active) | 1 (active) | – |
| O=C(NCc1cc(Cl)cc(Cl)c1)c1c(C(F)(F)F)nc2ccccn12 | 0 (inactive) | 1 (inactive) | 0 (inactive) | 0.158 (inactive) | 0.333 (inactive) | 0.312 (inactive) | – |
| Nc1ccc2ncnc(Nc3ccc(OCc4cccc(F)c4)c(Cl)c3)c2c1 | 4 (active) | 4 (active) | 4 (active) | 0.3 (inactive) | 0.622 (active) | 0.879 (active) | – |
| CCOc1ccc2cc(-c3nn(CC4CCN(C)CC4)c4ncnc(N)c34)ccc2c1 | 0 (inactive) | 0 (inactive) | 0 (inactive) | 0.1 (inactive) | 0.167 (inactive) | 0.389 (inactive) | – |
| CCOc1ccc(-c2nc(NC(=O)CS(=O)(=O)c3ccccc3)sc2C)cc1 | 0 (inactive) | 0 (inactive) | 1 (inactive) | 0.1 (inactive) | 0.0811 (inactive) | 0.111 (inactive) | – |
| CC(=O)Nc1ccc(NC(=O)c2cc(-c3cc(Cl)ccc3O)[nH]n2)cc1 | 0 (inactive) | 0 (inactive) | 0 (inactive) | 0.227 (inactive) | 0.15 (inactive) | 0.127 (inactive) | – |
| CC1=NN(c2nc3ccccc3s2)C(=O)C1Cc1cccc2ccccc12 (centres undefined) | 0 (inactive) | 0 (inactive) | 0 (inactive) | 0.0909 (inactive) | 0.1 (inactive) | 0.127 (inactive) | – |
| CC(C)(C)C(=O)N(CCCCCCN1C[C@H](O)[C@@H](O)[C@H](O)[C@H]1CO)C1CCCCCC1 | 0 (inactive) | 2 (active) | 4 (active) | 0.25 (inactive) | 0.556 (active) | 1 (active) | – |
| CC(C)NCC(=O)Nc1cccc(C(=O)Nc2cccc(C(F)(F)F)c2)c1 | 0 (inactive) | 0 (inactive) | 0 (inactive) | 0.2 (inactive) | 0.167 (inactive) | 0.375 (inactive) | – |
| COc1cc(C2=NCCN2)cc2cc(-c3ccc(C4=NCCN4)cc3)oc12 | 0 (inactive) | 0 (inactive) | 0 (inactive) | 0.1 (inactive) | 0.027 (inactive) | 0.0303 (inactive) | – |
| Nc1nc(N)c2c3c(sc2n1)CN(Cc1ccccc1)CC3 | 0 (inactive) | 0 (inactive) | 0 (inactive) | 0.15 (inactive) | 0.278 (inactive) | 0.438 (inactive) | – |

| SMILES | phenotypic severity score ([1]; 24 h) | phenotypic severity score ([1]; 48 h) | phenotypic severity score ([1]; 72 h) | drug effect ([2]; 24 h) | drug effect ([2]; 48 h) | drug effect ([2]; 72 h) | XTT viability [3] [%] |
| --- | --- | --- | --- | --- | --- | --- | --- |
| O=C(NCCN1CCCC1)c1cc(NCCCCN2CCC(F)(F)CC2)nc2ccc(Cl)cc12 | 2 (active) | 4 (active) | 4 (active) | 0.3 (inactive) | 0.389 (inactive) | 0.562 (active) | – |
| Nc1ncnc2c1c(-c1cnc3ccccc3c1)nn2CC1CCNCC1 | 0 (inactive) | 0 (inactive) | 0 (inactive) | 0.2 (inactive) | 0.278 (inactive) | 0.5 (active) | – |
| O[C@@H](c1cc(C(F)(F)F)nc2c(C(F)(F)F)cccc12)[C@H]1CCCCN1 | 4 (active) | 4 (active) | 4 (active) | 0.955 (active) | 1 (active) | 1 (active) | – |
| CCOc1ccccc1NC(C)C(=O)Nc1cc(C(F)(F)F)ccc1N1CCOCC1 (centres undefined) | 0 (inactive) | 0 (inactive) | 0 (inactive) | 0.15 (inactive) | 0.167 (inactive) | 0.312 (inactive) | – |
| FC(F)(F)c1cc(NCCc2ccccc2)nc(-c2ccccn2)n1 | 1 (inactive) | 2 (active) | 4 (active) | 0.05 (inactive) | 0.514 (active) | 0.394 (inactive) | – |
| Cc1ccc(S(=O)(=O)Nc2ccc(CN3CCN(C(=O)c4cccc(C#N)c4)CC3)cc2)cc1 | 0 (inactive) | 1 (inactive) | 1 (inactive) | 0.05 (inactive) | 0.0556 (inactive) | 0.0625 (inactive) | – |
| COc1ccc(N(CCc2cccc(C)n2)C(C)=O)cc1 | 1 (inactive) | 1 (inactive) | 0 (inactive) | 0.15 (inactive) | 0.135 (inactive) | 0.0909 (inactive) | – |
| CCOC(=O)c1cc(-c2csc(Nc3c(C)cc(C)cc3C)n2)on1 | 1 (inactive) | 1 (inactive) | 0 (inactive) | 0.182 (inactive) | 0.3 (inactive) | 0.291 (inactive) | – |
| c1coc(CNc2nc(N3CCCCC3)nc3ccccc23)c1 | 3 (active) | 2 (active) | 4 (active) | 1 (active) | 1 (active) | 1 (active) | – |
| Cc1cc(Cl)c(S(=O)(=O)N2CCCC2)cc1OCC(=O)NC1CCCCC1 | 0 (inactive) | 0 (inactive) | 0 (inactive) | 0.1 (inactive) | 0.189 (inactive) | 0.212 (inactive) | – |
| CC(Oc1ccccc1)C(=O)Nc1nc(-c2ccccn2)cs1 (centres undefined) | 2 (active) | 0 (inactive) | 4 (active) | 0.297 (inactive) | 0.5 (active) | 0.625 (active) | 59.4 |
| COc1ccc(Oc2ccc([C@@H](C)N(C)c3ncc4c(N)nc(N)nc4n3)cc2)cc1 | 4 (active) | 4 (active) | 4 (active) | 0.526 (active) | 0.5 (active) | 0.5 (active) | – |
| CC1=Nc2ccc(Cl)cc2C(O)(c2ccc(C)cc2)N1CCN1CCCCC1 (centres undefined) | 0 (inactive) | 0 (inactive) | 0 (inactive) | < 0 (inactive) | 0.188 (inactive) | 0.375 (inactive) | -4.23 |
| COc1ccc(Cl)cc1NC(=O)CN(C)C(=O)c1cnn(-c2ccccc2)n1 | 0 (inactive) | 0 (inactive) | 0 (inactive) | 0.2 (inactive) | 0.351 (inactive) | 0.389 (inactive) | – |
| Cc1nn(C)cc1C(C)Nc1nncc(-c2ccc(C(F)(F)F)cc2)n1 (centres undefined) | 0 (inactive) | 0 (inactive) | 0 (inactive) | 0.136 (inactive) | 0.1 (inactive) | 0.105 (inactive) | 77.5 |
